This passage reports max response, negative = inhibition results from PubChem BioAssay AID652054 (National Center for Advancing Translational Sciences (NCATS), 2013).

Structures are written as SMILES. Several values for one entry are separate records, joined by “and”; a condition that tells them apart may be missing. Equal entries are not always repeated. The campaign covered roughly 360,000 compounds. About 9,100 (2.5%) were called active. Another 4% or so got no clear call; they are omitted. Cut-off read from the data, not from the text of the source: active = max response below about -50%; inconclusive = no clear call, values can overlap the other calls; inactive = above that. Many of the other results were omitted from the sample, so actives are more common in it than they were.
% is set by controls: 0 for no effect and ±100 for the full control effect.

Sequence of D(3) dopamine receptor (Homo sapiens) (P35462 whole entry, looked up): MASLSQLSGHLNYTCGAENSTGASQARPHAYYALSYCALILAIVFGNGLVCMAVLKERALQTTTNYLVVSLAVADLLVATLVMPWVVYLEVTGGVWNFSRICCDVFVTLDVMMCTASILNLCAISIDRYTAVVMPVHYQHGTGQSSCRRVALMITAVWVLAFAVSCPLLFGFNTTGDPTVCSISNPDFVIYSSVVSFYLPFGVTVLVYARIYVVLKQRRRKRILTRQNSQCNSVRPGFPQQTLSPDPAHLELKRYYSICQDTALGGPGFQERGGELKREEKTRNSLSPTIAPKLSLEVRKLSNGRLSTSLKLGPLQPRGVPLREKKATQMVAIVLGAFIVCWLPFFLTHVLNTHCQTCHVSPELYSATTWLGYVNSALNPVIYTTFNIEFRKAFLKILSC

The experiment addresses D(3) dopamine receptor (Homo sapiens) (UniProt P35462). The experiment can be described thus: qHTS of D3 Dopamine Receptor Antagonist: qHTS. The conditions noted are these: D3R cells, DiscoveRx beta-arrestin luminescence, antagonist mode; stronger effect = lower value. The method in brief:
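Cells expressing the human receptor were seeded at 1500 cells/well, incubated overnight at 37 degrees C in 5% CO2, then exposed to library compounds with dopamine controls for 90 minutes at 37 degrees C before luminescent detection.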
Background: Quantitative high-throughput screening tests each substance at several concentrations.
As for `CCCNC(=O)C1(C)CCN(C(=O)c2ccccc2OC(F)(F)F)C1` (configuration not stated), the max response, negative = inhibition is 7.72% (inactive).
The same measure for `COc1cc2ccc(C(C)=O)c(O)c2cc1OC`: -9.5% (inactive); for `O=C(Nc1ccc(F)cc1)Nc1nnc([C@H]2C[C@H](O)[C@@H](CO)O2)s1`: 16.1% (inactive); for `CC(=O)c1ccc(NC(=O)Nc2ccc([N+](=O)[O-])cc2C)cc1`: -18.2% (inactive).
For `O=C(NC1=CC(=O)c2ccccc2C1=O)c1ccccc1` the value was -88.8% (active).
Regarding `COc1cc(CNc2ncnc3c2ncn3[C@H]2CN(Cc3cccs3)C[C@@H](CO)O2)cc(OC)c1OC`, the max response, negative = inhibition was 13% (inactive).
The same measure for `O=C(N/N=C/c1ccc(O)cc1)/C(=C/c1ccc([N+](=O)[O-])cc1)NC(=O)c1ccccc1`: -52.3% (active); for `COC(=O)CN1C(=O)C(O)=C(C(C)=O)C1c1ccc([N+](=O)[O-])cc1` (configuration not stated): -23.2% (inactive).
`CCCCNC(=O)c1nc(C2CCN(S(=O)(=O)c3ccc(F)c(F)c3)CC2)oc1-c1cccc(C(F)(F)F)c1`: the max response, negative = inhibition is 7.15% (inactive).
The same measure for `Cc1cc(NC(=O)CSCc2nc(-c3cccc(Cl)c3)oc2C)no1`: -28.8% (inactive); for `CCOC(=O)c1ccc2[nH]c(C)c(CN3CCN(C)CC3)c(=O)c2c1`: 0% (inactive); for `COc1ccccc1Cc1c(-c2ccc(Cl)cc2)nc2ccc(Cl)cn12`: 6.17% (inactive).
The same measure for `CCOc1ccc(C(=O)NC2CCN(S(=O)(=O)CC)CC2)cc1`: 8.12% (inactive); for `CCN(CC)S(=O)(=O)c1cc([N+](=O)[O-])ccc1N=Nc1c(O)n(C)c2ccccc12`: 3.23% (inactive); for `CCc1nc2c(OCCc3cccc(OC)c3)cccn2c1N(C)C(=O)c1ccc(C)cc1`: -6.67% (inactive).
The same measure for `CC1CSc2nnc(CCc3ccccc3)n21` (configuration not stated): -21.1% (inactive).
For `O=C(CN1CCc2cc3c(cc2C1)OCCCO3)Nc1ccccc1`, the max response, negative = inhibition was -19.3% (inactive).
Turning to `CCOC(=O)c1cnn2c(SC)ncnc12`, the max response, negative = inhibition is -12.7% (inactive).
The same measure for `OCC1OC(n2cnc3c(N4CCCC4)ncnc32)C(O)C1O` (configuration not stated): 10.4% (inactive).
For `C[C@H](CO)N1C[C@H](C)[C@@H](CN(C)C(=O)c2cnccn2)Oc2ncc(Br)cc2C1=O` the value was -23.4% (inactive).
For the compound `CCOC(=O)CNC(=O)CSc1nnc(COc2ccc(Cl)cc2)n1CC`, the max response, negative = inhibition was -55.4% (active).
In the case of `CC1(C(=O)NCc2cccc3ccccc23)CCN1Cc1ccc(-c2ccccc2)o1` (configuration not stated), the max response, negative = inhibition was 34.9% (inactive).
For `C[C@@H]1CN([C@@H](C)CO)C(=O)CCCn2nncc2CO[C@@H]1CN(C)S(=O)(=O)c1ccc(-c2ccccc2)cc1` the value was -4.97% (inactive); for `Cc1cccc(NC(=O)c2nc(S(=O)(=O)Cc3ccccc3)ncc2Cl)c1`, -1.08% (inactive); for `COC(=O)N(C)C[C@@H]1OCc2cnnn2CCCC(=O)N([C@@H](C)CO)C[C@@H]1C`, -14.7% (inactive).
`Cc1ccc(NC(=O)[C@H](Cc2ccccc2)NC(=O)CC[C@H]2O[C@@H](n3ccc(=O)[nH]c3=O)[C@H](O)[C@@H]2O)cc1C`: the max response, negative = inhibition was -15.6% (inactive).
The same measure for `OCCc1ccc(NCCc2ccco2)cc1`: 11.1% (inactive); for `O=[N+]([O-])c1ccccc1OCCCCN1CCCCC1`: -89.3% (active).
For `O=C(/C=C/[C@H]1O[C@@H](n2ccc(=O)[nH]c2=O)[C@H](O)[C@@H]1O)NCc1ccccn1` the value was 9.97% (inactive); for `O=C1NC[C@H](CCCCN2C[C@H](Cc3ccccc3)N(Cc3ccccc3)C(=O)C2=O)N(CCc2ccc(O)cc2)C1=O`, 2.36% (inactive); for `Nc1nc2cc(Cl)ccc2n1N`, 0% (inactive).
In the case of `CCSc1ncnc2c(C#N)c3n(c12)CCCCC3`, the max response, negative = inhibition is -10.2% (inactive).
For `COC(=O)c1ccc(-n2cnc3ccccc32)nc1` the value was 3.06% (inactive).
For `Cc1cccc(C)c1Cn1c(C)c(C(=O)NCc2cccc(Cl)c2)sc1=O` the value was -105% (active); for `O=C(COc1cccc(-n2cnnn2)c1)NCCC1=CCCCC1`, -5.35% (inactive); for `CC1(C)Cc2ccccc2/C(=C/C(=O)c2ccccc2)N1`, 3.22% (inactive).
The same measure for `CC(C)Nc1nc(NCCOc2ccccc2Cl)c2sccc2n1`: 0% (inactive).
For the compound `Nc1nc(CSc2nnnn2-c2ccccc2)nc(Nc2ccccc2)n1`, the max response, negative = inhibition was 16% (inactive).
Consider `C[C@H](O)[C@@H]1C(=O)N2CCc3c([nH]c4ccccc34)[C@@H]2C[C@@H]1N(C)C(=O)Nc1ccc(F)cc1`, for which the max response, negative = inhibition is -19.9% (inactive).
Turning to `O=C(CC[C@H]1O[C@@H](n2ccc(=O)[nH]c2=O)[C@H](O)[C@@H]1O)N[C@H](Cc1ccccc1)C(=O)NCc1ccco1`, the max response, negative = inhibition was 23.3% (inactive).
Regarding `CCC(C(=O)Nc1c(C)cccc1C)n1c(-c2cc(C)cs2)nc2ccccc21` (configuration not stated), the max response, negative = inhibition was -4.88% (inactive).
On to `COc1ccccc1NC(=O)CCN1CCN(c2ccc(Cl)cc2)CC1`, for which the max response, negative = inhibition was -52.9% (active).
For `CCCCC[C@@H]1C=C(C(=O)OCC)[C@H](c2ccccc2)N1S(=O)(=O)c1ccc(C)cc1` the value was 0% (inactive); for `COc1ccc(C(O)C(O)(C(=O)OC(C)C)c2ccc(C)cc2)cc1` (configuration not stated), -17.4% (inactive).
The same measure for `COc1cccc2c1C(=O)c1c(O)c3c(c(O)c1C2=O)CC(O)(C(C)=NNC(=O)c1ccc(Cl)c(Cl)c1)CC3OC1CC(N)C(O)C(C)O1` (configuration not stated): -50.5% (active); for `CCCCC(=O)N(C)c1c(CC)nc2c(OCc3ccc(S(C)(=O)=O)cc3)cccn12`: 0% (inactive); for `CCOC(=O)c1ccc(-c2ccc(C(=O)Nc3cccnc3)o2)cc1`: 9.54% (inactive).
For the compound `S=c1[nH]nc(-c2ccc(Cl)cc2)n1CC1CCCO1` (configuration not stated), the max response, negative = inhibition was -72% (active).
For `CC[C@]1(C(=O)OC)[C@H]2C(=O)N(Cc3ccccc3)C(=O)[C@H]2[C@H]2CN=C(SCc3ccc(Cl)cc3)N21` the value was -3.9% (inactive); for `O=[N+]([O-])c1ccc(N2CCN(c3ccc(F)cc3)CC2)cn1`, 1.91% (inactive).
The same measure for `N#CCCn1cnc2ccccc21`: -1.87% (inactive).
Turning to `O=C(NCc1nnnn1-c1ccc(Cl)cc1)c1ccc2c(c1)OCO2`, the max response, negative = inhibition was -11.2% (inactive).
For `COc1cc(C)c(C)cc1S(=O)(=O)N1CCCc2ccccc21` the value was -64.6% (active); for `COc1cc2c(cc1OC)CN(CC(=O)Nc1ccc(F)cc1)CC2`, -16.8% (inactive).
The same measure for `Cc1nc(C(F)(F)F)ccc1C(=O)N1CCC1(C)C(=O)NS(=O)(=O)c1ccccc1Cl` (configuration not stated): -15.5% (inactive).
For `C[C@H]1CN([C@@H](C)CO)C(=O)CCCn2nncc2CO[C@@H]1CN(C)S(=O)(=O)c1cccc(C#N)c1` the value was 12.3% (inactive); for `Cc1cccc(C)c1NC(=O)c1ccc(CN2CCc3ccccc3C2)cc1`, -84.7% (active).
For the compound `O=C(N1CCOCC1)N1CCOCC1`, the max response, negative = inhibition was -50.3% (active).
Take `CN1CCN(CCCCOc2cccc3ccccc23)CC1`: the max response, negative = inhibition is -59% (active).
Consider `CC(CNC(=O)c1ccc(Br)o1)NC(=O)c1ccc(Br)o1` (configuration not stated), for which the max response, negative = inhibition is -72.7% (active).
Consider `CC(=O)Nc1cc(-c2ccccc2F)cn2c(-c3cccc(C(F)(F)F)c3)cnc12`, for which the max response, negative = inhibition was -2.07% (inactive).
For `CCCCN1C(=O)C(CC(=O)NCc2cccs2)CC(C(=O)N2CCCCCC2)=C1C` (configuration not stated), the max response, negative = inhibition is 0% (inactive).
As to `O=S(=O)(Nc1ccccc1Cl)c1cccc2nsnc12`, the max response, negative = inhibition was -8.87% (inactive).
For the compound `CCc1nc2c(OCCOc3ccccc3)cccn2c1N(C=O)Cc1ccc(OC)cc1`, the max response, negative = inhibition was 12.7% (inactive).
Regarding `COc1ccc(S(=O)(=O)NC(=O)C2(C)CCN2C(=O)c2ccccc2CCc2ccccc2)cc1` (configuration not stated), the max response, negative = inhibition is -6.13% (inactive).
Regarding `CCc1nn(CCCN2CCN(c3cccc(Cl)c3)CC2)c(=O)n1CCOc1ccccc1`, the max response, negative = inhibition was -77.2% (active) and -89.6% (active).
As to `Cc1nnc(SCCCn2c(N3CCCCC3)nc3c2c(=O)[nH]c(=O)n3C)s1`, the max response, negative = inhibition was 17.6% (inactive).
The same measure for `CCCCc1ccc(S(=O)(=O)NC(=O)C2(C)CCN2C(=O)c2ccccc2)cc1` (configuration not stated): 0.751% (inactive).
As to `Cc1ccc(N(CC(O)CN2CCCC2)S(=O)(=O)c2ccccc2)cc1` (configuration not stated), the max response, negative = inhibition was -57.8% (active).
As for `CN1CCN(CCCNC(=O)c2cc3c(=O)oc4ccccc4c3s2)CC1`, the max response, negative = inhibition is 0% (inactive).
The same measure for `CCOc1cc(/C=N/NC(=O)c2ccncc2)cc(Br)c1O`: 2.27% (inactive); for `O=C(/C=C/c1ccccc1[N+](=O)[O-])OCC(=O)N1CCCC1`: 9.84% (inactive).
Regarding `CC(C)CC1C(=O)N(Cc2cn(CC3CCCCC3)nn2)CCS(=O)(=O)N1Cc1ccc(-c2ccc(Cl)cc2)cc1` (configuration not stated), the max response, negative = inhibition is -20.8% (inactive).
As for `COc1ccc(NC(=O)C2Cc3c(-c4ccc5c(c4)OCO5)ccnc3O2)cn1` (configuration not stated), the max response, negative = inhibition was -19.8% (inactive).
Take `CC1CCN(CCC(=O)Nc2ccccc2)CC1`: the max response, negative = inhibition was -0.851% (inactive).
The same measure for `CC(NC(=S)Nc1ccccc1)C1COc2ccccc2O1` (configuration not stated): 1.63% (inactive).
With `Cc1ccc(C(=O)N/C(=C/c2ccc(-c3cccc([N+](=O)[O-])c3)o2)C(=O)NCCCN(C)C)cc1`, the max response, negative = inhibition was 10.3% (inactive).
For `O=C(CN1CCN(Cc2ccccc2)CC1)NC(c1ccccc1)c1ccccc1` the value was -9.3% (inactive); for `O=C(CN1CCN(C(=O)c2cccc(F)c2)CC1)Nc1ccccc1F`, 137% (inactive); for `O=C(O)C1=C(C(=O)O)C2CCC1C2`, -3.55% (inactive).
The same measure for `C[C@H]1CN([C@@H](C)CO)C(=O)CCCn2cc(nn2)CO[C@@H]1CN(C)S(=O)(=O)c1ccccc1C#N`: -12.5% (inactive); for `Cn1c(-c2ccc(F)cc2)cnc1SCC(=O)NNC(=O)Cc1ccccc1`: -14.6% (inactive); for `COc1ccc(OCC(=O)Nc2ccc(N3CCC(C)CC3)cc2)cc1`: -0.541% (inactive).
For `COc1ccc(NC(=O)c2ccc(C#CC(C)(C)O)cc2)cc1` the value was -1.8% (inactive); for `CC[C@@H]1CC2=C(C(=O)OC(C)(C)O2)[C@@H](CC)O1`, 16.4% (inactive).
`Cc1c(C(=O)Nc2ccccc2Cl)oc2ccc(S(=O)(=O)N3CCC4(CC3)OCCO4)cc12`: the max response, negative = inhibition is 22.3% (inactive).
The same measure for `O=C1c2cccc3cc(Br)cc(c23)C(=O)N1Nc1ccccc1`: -62.9% (active).
